The panel holds about 79,000 compounds, 15% with a hit somewhere; the sample as a whole holds those more often. Calls of active or inactive are those of the source. No stated cut-off is given here; in the data, active means growth inhibition above about 70%; inactive means the rest.
Experiments:
[1] = NCI Yeast Anticancer Drug Screen. Data for the rad52 strain (AID 147);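 further: 0% = growth of vehicle-treated control cultures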; details: S. cerevisiae rad52 mutant growth inhibition, stronger effect = higher value
Procedure, shortened: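 Compounds are applied to a genetically defined yeast strain lacking normal DNA damage repair, and inhibition of growth is expressed relative to cultures given vehicle only.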

[2] = NCI Yeast Anticancer Drug Screen. Data for the wt1 strain (AID 149);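 further: 0% = growth of vehicle-treated wt1 cultures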; details: S. cerevisiae wt1 strain (SPY 50644) growth inhibition, stronger effect = higher value
Procedure, shortened: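 wt1 strain grown with compound or vehicle; inhibition taken from the growth difference.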

[3] = NCI Yeast Anticancer Drug Screen. Data for the rad50EPP+ strain (AID 151);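 further: 0% = growth of vehicle-treated control cultures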; details: S. cerevisiae rad50 mutant strain, stronger effect = higher value
Procedure, shortened: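 Compounds were applied to the rad50EPP+ yeast strain, which bears a defined DNA repair alteration, and growth inhibition was determined relative to vehicle-treated cultures.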

[4] = NCI Yeast Anticancer Drug Screen. Data for the mgt1 strain (AID 153); details: S. cerevisiae mgt1 mutant growth inhibition, stronger effect = higher value
Procedure, shortened: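 Strain: mgt1 yeast, one of a set carrying defined DNA damage repair or cell cycle control alterations. Compound-treated growth compared with vehicle.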

[5] = NCI Yeast Anticancer Drug Screen. Data for the rad50 strain (AID 155);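 further: 0% = growth of vehicle-only cultures of the same strain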; details: S. cerevisiae rad50 strain growth inhibition, stronger effect = higher value
Procedure, shortened: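 DNA repair mutant yeast, compound exposure, growth read-out; inhibition is taken relative to vehicle.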

[6] = NCI Yeast Anticancer Drug Screen. Data for the mec2-1 strain (AID 157); details: S. cerevisiae mec2-1 strain, stronger effect = higher value
Procedure, shortened: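 Strain: mec2-1 (DNA repair/cell cycle alteration). Compound exposure, then growth measured; inhibition expressed relative to vehicle.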

[7] = NCI Yeast Anticancer Drug Screen. Data for the rad14 strain (AID 159);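 further: 0% = growth of vehicle-treated control cultures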; details: S. cerevisiae rad14 strain growth inhibition, stronger effect = higher value
Procedure, shortened: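 DNA repair-defective yeast, compound-exposed; % growth inhibition derived by comparison with vehicle-treated controls.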

[8] = NCI Yeast Anticancer Drug Screen. Data for the sgs1 mgt1 strain (AID 161);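 further: 0% = growth of cultures given vehicle only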; details: S. cerevisiae sgs1 mgt1 strain, stronger effect = higher value
Procedure, shortened: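 Test agents were incubated with a DNA-repair-mutant yeast strain. Growth was then read and compared against vehicle-treated controls.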

[9] = NCI Yeast Anticancer Drug Screen. Data for the CLN2oe strain (AID 163);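 further: 0% = growth of vehicle-only control cultures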; details: S. cerevisiae CLN2oe strain, stronger effect = higher value
Procedure, shortened: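 Growth of a genetically modified yeast strain is measured after compound exposure and compared with cultures given vehicle alone.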

[10] = NCI Yeast Anticancer Drug Screen. Data for the cln2 rad14 strain (AID 165);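 further: 0% = growth equal to vehicle treated cultures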; details: S. cerevisiae cln2 rad14 strain, stronger effect = higher value
Procedure, shortened: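 Compounds are applied to the cln2 rad14 yeast strain, and growth is then compared with that of vehicle-treated cultures to give inhibition.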

[11] = NCI Yeast Anticancer Drug Screen. Data for the bub3 strain (AID 167); details: S. cerevisiae bub3 mutant strain, stronger effect = higher value
Procedure, shortened: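 In this screen, a yeast mutant lacking normal mitotic checkpoint function is challenged with compound. Relative growth versus vehicle gives the inhibition value.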

[12] = NCI Yeast Anticancer Drug Screen. Data for the wt2 strain (AID 169);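 further: 0% = growth of vehicle-treated yeast cultures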; details: S. cerevisiae wt2 strain growth inhibition, stronger effect = higher value
Procedure, shortened: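 This strain belongs to a panel of yeast strains with defined genetic alterations in DNA damage repair or cell cycle control. Compounds are applied, and growth inhibition is measured against vehicle-treated cultures.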

[13] = NCI Yeast Anticancer Drug Screen. Data for the mlh1 strain (AID 171);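 further: 0% = growth of vehicle-treated control cultures of the same strain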; details: S. cerevisiae mlh1 strain growth inhibition, stronger effect = higher value
Procedure, shortened: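 Growth of the mutant yeast strain after compound exposure, expressed as inhibition relative to vehicle-only controls.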

[14] = NCI Yeast Anticancer Drug Screen. Data for the sgs1 strain (AID 173);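 further: 0% = growth of vehicle-only control cultures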; details: S. cerevisiae sgs1 mutant, stronger effect = higher value
Procedure, shortened: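 Growth of a yeast strain bearing a defined genetic alteration is measured after compound treatment. Inhibition is expressed relative to vehicle-only controls.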

[15] = NCI Yeast Anticancer Drug Screen. Data for the mlh1 rad18 strain (AID 175); details: S. cerevisiae mlh1 rad18 strain growth inhibition, stronger effect = higher value
Procedure, shortened: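 Read-out is yeast growth inhibition, calculated against vehicle-only controls. The compound was applied to a strain engineered with DNA damage repair alterations.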

[16] = NCI Yeast Anticancer Drug Screen. Data for the rad18 strain (AID 177); details: S. cerevisiae rad18 mutant growth inhibition, stronger effect = higher value
Procedure, shortened: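 Growth of the mutant yeast strain after compound exposure, normalised to vehicle-only cultures.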

[17] = at 5.0 µM (retest, dose inferred, filed as 0.5)
[18] = at 50.0 µM (retest, dose inferred, filed as 5.0)

Measured: growth inhibition

O=[N+]([O-])c1cn[n+]([O-])c2ccccc12
active: [1]; at 11.0 µM 90% | [1]; at 33.0 µM 97% | [1]; at 100.0 µM 99% | [2]; at 33.0 µM 93% | [2]; at 100.0 µM 99% | [3]; at 3.7 µM 90% | [3]; at 11.0 µM 96% | [3]; at 33.0 µM 99% | [3]; at 100.0 µM 100% | [4]; at 33.0 µM 99% | [4]; at 100.0 µM 99% | [5]; at 11.0 µM 85% | [5]; at 33.0 µM 97% | [5]; [18] 97% | [5]; at 50.0 µM 89.3% | [5]; at 100.0 µM 99% | [6]; at 33.0 µM 97% | [6]; [18] 99% | [6]; at 50.0 µM 91.8% | [6]; at 100.0 µM 99% | [7]; at 11.0 µM 91% | [7]; at 33.0 µM 99% | [7]; at 100.0 µM 99% | [8]; [18] 99% | [8]; at 50.0 µM 90.3% | [9]; at 33.0 µM 84% | [9]; at 100.0 µM 99% | [10]; [18] 98% | [10]; at 50.0 µM 92% | [11]; at 33.0 µM 99% | [11]; [18] 99% | [11]; at 50.0 µM 89.5% | [11]; at 100.0 µM 99% | [12]; at 11.0 µM 75% | [12]; at 33.0 µM 100% | [12]; at 100.0 µM 99% | [13]; at 33.0 µM 95% | [13]; at 100.0 µM 99% | [14]; at 3.7 µM 71% | [14]; at 11.0 µM 84% | [14]; at 33.0 µM 98% | [14]; at 100.0 µM 98% | [15]; [18] 97% | [15]; at 50.0 µM 92% | [16]; at 1.2 µM 92% | [16]; at 3.7 µM 93% | [16]; at 11.0 µM 95% | [16]; at 33.0 µM 98% | [16]; at 100.0 µM 99%
inactive: [1]; at 1.2 µM 33% | [1]; at 3.7 µM 59% | [2]; at 1.2 µM 0% | [2]; at 3.7 µM 16% | [2]; at 11.0 µM 34% | [3]; at 1.2 µM 61% | [4]; at 1.2 µM 10% | [4]; at 3.7 µM -5% | [4]; at 11.0 µM 33% | [5]; at 1.2 µM 14% | [5]; at 3.7 µM 58% | [5]; [17] 25% | [6]; at 1.2 µM 17% | [6]; at 3.7 µM 10% | [6]; [17] -31% | [6]; at 11.0 µM 52% | [7]; at 1.2 µM 21% | [7]; at 3.7 µM 43% | [8]; [17] 38% | [9]; at 1.2 µM 0% | [9]; at 3.7 µM 11% | [9]; at 11.0 µM 14% | [10]; [17] 7% | [11]; at 1.2 µM -1% | [11]; at 3.7 µM -12% | [11]; [17] -28% | [11]; at 11.0 µM 0% | [12]; at 1.2 µM -18% | [12]; at 3.7 µM 5% | [13]; at 1.2 µM 10% | [13]; at 3.7 µM 6% | [13]; at 11.0 µM 39% | [14]; at 1.2 µM 40% | [15]; [17] 38%

— PubChem BioAssay (NCI)
